Drawing on ChEMBL document CHEMBL2218924, “A broad activity screen in support of a chemogenomic map for kinase signalling research and drug discovery” (Biochem J, 2013), this text covers residual activity for one compound.

One may read the residual activity as the signal under treatment as a percentage of the control signal.

Test [1] concerns the target T1, Ephrin type-B receptor 1 (Homo sapiens) (UniProt P54762).
T1 sequence (whole entry): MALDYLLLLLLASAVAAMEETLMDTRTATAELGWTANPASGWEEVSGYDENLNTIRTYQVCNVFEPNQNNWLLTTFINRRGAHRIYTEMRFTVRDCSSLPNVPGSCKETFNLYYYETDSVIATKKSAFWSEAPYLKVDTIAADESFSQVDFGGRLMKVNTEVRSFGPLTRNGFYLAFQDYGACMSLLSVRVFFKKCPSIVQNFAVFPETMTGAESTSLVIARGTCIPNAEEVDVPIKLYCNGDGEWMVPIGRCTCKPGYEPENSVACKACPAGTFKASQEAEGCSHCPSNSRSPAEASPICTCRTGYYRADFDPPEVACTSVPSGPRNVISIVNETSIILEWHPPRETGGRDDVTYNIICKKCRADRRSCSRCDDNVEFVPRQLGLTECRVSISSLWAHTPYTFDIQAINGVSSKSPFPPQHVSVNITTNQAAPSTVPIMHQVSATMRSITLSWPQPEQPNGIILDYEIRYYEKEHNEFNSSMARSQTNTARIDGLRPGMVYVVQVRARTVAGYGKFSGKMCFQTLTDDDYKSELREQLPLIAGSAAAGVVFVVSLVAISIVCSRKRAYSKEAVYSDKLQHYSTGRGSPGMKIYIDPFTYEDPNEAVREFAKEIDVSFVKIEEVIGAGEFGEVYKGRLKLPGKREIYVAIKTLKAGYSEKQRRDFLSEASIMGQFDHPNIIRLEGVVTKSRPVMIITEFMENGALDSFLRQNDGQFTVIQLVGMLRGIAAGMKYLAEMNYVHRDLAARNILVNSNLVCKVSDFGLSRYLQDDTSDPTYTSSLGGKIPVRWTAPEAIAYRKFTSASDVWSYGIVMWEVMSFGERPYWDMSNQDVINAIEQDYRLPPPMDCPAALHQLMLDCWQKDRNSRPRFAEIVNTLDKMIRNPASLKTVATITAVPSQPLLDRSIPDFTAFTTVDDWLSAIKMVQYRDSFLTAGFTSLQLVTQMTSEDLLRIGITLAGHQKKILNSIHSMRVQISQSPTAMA
Conditions: at 10 µM; call rule not given here.

In test [2] the target is T2, Ephrin type-B receptor 2 (Homo sapiens) (UniProt P29323).
T2 sequence (whole entry): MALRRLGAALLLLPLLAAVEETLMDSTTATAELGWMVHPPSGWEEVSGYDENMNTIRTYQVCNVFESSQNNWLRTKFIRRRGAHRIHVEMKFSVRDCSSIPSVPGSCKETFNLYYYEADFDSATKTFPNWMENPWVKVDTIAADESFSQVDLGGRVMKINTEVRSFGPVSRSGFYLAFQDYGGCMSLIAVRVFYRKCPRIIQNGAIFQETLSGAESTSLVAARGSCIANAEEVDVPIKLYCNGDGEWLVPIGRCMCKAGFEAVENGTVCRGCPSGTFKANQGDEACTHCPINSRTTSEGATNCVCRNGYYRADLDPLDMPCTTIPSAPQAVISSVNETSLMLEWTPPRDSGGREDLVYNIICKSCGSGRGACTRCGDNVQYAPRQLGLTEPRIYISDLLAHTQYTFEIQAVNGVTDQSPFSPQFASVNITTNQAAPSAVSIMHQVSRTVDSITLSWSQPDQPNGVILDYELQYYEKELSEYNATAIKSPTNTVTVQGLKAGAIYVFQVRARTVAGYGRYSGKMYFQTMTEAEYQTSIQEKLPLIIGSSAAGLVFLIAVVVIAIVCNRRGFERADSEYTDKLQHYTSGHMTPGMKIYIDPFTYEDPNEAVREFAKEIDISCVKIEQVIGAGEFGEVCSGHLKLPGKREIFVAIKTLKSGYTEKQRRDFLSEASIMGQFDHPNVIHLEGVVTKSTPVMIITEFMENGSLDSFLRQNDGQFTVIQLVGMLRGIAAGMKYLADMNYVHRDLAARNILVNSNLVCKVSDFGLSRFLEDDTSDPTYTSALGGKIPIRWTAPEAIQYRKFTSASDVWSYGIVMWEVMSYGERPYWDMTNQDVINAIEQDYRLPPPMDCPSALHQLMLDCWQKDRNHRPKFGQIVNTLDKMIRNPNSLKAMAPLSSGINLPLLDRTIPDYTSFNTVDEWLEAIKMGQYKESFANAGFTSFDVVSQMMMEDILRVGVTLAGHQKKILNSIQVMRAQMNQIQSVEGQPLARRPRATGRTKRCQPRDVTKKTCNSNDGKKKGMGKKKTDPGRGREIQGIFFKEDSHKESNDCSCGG
Conditions: at 1 µM.

Test [3] has as its target T2, Ephrin type-B receptor 2 (Homo sapiens). Conditions: at 10 µM.
Test [4] has as its target T3, Ephrin type-B receptor 3 (Homo sapiens) (UniProt P54753).
T3 sequence (whole entry): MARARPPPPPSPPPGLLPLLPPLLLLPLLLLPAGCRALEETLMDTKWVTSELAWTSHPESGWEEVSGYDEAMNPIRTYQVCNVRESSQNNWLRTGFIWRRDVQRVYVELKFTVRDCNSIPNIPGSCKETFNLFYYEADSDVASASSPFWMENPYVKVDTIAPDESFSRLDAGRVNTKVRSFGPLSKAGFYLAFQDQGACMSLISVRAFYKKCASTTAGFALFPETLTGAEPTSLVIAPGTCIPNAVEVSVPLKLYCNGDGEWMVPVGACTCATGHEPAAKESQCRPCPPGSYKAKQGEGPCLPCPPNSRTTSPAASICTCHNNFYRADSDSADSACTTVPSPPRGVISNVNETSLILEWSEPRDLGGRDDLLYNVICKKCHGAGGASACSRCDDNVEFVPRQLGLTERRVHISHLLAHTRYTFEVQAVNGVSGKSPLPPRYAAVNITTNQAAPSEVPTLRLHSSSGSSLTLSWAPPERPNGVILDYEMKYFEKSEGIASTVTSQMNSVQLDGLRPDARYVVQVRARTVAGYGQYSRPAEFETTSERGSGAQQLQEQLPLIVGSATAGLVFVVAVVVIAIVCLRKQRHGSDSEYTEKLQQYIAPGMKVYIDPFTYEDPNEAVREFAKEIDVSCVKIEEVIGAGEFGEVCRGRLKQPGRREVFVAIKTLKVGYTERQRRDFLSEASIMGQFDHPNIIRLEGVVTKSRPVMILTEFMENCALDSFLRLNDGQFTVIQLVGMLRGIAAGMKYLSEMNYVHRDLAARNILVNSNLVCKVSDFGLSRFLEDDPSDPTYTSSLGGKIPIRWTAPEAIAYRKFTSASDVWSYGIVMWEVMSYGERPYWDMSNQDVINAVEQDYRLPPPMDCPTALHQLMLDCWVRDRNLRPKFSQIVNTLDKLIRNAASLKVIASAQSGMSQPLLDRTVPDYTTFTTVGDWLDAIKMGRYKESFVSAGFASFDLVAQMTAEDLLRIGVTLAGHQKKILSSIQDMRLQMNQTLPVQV
To be noted: at 1 µM.

The target in test [5] is T3, Ephrin type-B receptor 3 (Homo sapiens). Conditions: at 10 µM.
For test [6], the target named is T4, Ephrin type-B receptor 4 (Homo sapiens) (UniProt P54760).
T4 sequence (whole entry): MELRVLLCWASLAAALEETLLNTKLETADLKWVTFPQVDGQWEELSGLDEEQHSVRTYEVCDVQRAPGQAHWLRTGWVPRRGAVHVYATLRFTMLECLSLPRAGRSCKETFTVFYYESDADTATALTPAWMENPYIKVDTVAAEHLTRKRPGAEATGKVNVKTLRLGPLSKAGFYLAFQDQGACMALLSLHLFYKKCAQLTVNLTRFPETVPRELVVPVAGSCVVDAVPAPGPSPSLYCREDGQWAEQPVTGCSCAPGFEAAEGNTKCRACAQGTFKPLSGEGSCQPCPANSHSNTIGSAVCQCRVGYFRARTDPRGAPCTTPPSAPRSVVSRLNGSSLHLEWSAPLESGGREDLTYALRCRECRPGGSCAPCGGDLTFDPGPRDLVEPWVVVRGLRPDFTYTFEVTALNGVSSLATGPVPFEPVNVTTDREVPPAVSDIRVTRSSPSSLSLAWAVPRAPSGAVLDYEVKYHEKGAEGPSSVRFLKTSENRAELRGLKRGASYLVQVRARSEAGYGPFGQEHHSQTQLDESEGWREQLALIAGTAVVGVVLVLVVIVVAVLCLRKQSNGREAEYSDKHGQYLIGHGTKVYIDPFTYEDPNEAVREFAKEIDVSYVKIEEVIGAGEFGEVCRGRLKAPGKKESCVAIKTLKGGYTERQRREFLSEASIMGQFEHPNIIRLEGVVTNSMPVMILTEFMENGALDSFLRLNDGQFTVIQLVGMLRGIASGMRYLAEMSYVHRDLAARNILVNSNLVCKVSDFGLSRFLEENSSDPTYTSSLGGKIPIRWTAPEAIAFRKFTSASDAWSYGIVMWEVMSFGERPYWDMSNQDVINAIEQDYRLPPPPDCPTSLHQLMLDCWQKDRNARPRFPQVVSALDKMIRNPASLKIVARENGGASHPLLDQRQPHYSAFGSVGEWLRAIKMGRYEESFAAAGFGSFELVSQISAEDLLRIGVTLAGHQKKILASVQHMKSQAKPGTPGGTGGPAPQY
To be noted: at 1 µM.

The target of test [7] is T4, Ephrin type-B receptor 4 (Homo sapiens). To be noted: at 10 µM.
Test [8] has as its target Receptor tyrosine-protein kinase erbB-4 (Homo sapiens) (UniProt Q15303). To be noted: at 1 µM.
The target is the same in test [9]. To be noted: at 10 µM.
Test [10] has as its target Focal adhesion kinase 1 (Homo sapiens) (UniProt Q05397). To be noted: at 1 µM.

Receptor tyrosine-protein kinase erbB-4 (Homo sapiens), sequence (Q15303 whole entry): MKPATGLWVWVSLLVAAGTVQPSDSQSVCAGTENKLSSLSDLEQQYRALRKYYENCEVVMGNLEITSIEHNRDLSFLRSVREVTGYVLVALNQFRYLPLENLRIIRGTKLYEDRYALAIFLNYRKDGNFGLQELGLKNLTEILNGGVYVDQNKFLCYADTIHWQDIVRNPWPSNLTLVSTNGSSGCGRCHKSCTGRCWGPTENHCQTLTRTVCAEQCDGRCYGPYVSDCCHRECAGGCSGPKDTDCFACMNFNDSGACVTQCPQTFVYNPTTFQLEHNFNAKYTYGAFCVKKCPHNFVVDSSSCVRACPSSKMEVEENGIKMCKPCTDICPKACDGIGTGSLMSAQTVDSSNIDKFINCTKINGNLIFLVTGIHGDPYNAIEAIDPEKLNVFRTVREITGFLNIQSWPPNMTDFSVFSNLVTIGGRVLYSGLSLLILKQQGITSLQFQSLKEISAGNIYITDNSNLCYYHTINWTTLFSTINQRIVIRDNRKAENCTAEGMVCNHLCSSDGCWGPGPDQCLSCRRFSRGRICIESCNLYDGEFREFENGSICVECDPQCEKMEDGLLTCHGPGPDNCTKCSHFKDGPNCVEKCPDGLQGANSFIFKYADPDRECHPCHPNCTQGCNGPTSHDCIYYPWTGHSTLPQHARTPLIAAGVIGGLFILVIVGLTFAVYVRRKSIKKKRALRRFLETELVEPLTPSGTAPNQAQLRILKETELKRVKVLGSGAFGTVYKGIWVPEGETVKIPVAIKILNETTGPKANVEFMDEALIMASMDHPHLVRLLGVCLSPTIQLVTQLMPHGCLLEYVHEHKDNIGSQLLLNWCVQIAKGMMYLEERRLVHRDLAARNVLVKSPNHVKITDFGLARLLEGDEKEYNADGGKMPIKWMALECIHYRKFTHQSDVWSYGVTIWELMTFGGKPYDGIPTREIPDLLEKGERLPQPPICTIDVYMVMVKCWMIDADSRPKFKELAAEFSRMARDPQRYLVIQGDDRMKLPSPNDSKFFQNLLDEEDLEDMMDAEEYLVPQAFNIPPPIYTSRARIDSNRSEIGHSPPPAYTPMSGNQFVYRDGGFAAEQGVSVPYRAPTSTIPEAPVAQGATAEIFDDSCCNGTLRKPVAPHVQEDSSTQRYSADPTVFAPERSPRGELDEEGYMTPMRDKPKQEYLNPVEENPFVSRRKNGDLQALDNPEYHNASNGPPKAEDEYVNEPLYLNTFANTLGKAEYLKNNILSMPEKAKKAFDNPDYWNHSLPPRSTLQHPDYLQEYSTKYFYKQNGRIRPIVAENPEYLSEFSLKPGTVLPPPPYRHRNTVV
Focal adhesion kinase 1 (Homo sapiens), sequence (Q05397 2-1052 limits assumed): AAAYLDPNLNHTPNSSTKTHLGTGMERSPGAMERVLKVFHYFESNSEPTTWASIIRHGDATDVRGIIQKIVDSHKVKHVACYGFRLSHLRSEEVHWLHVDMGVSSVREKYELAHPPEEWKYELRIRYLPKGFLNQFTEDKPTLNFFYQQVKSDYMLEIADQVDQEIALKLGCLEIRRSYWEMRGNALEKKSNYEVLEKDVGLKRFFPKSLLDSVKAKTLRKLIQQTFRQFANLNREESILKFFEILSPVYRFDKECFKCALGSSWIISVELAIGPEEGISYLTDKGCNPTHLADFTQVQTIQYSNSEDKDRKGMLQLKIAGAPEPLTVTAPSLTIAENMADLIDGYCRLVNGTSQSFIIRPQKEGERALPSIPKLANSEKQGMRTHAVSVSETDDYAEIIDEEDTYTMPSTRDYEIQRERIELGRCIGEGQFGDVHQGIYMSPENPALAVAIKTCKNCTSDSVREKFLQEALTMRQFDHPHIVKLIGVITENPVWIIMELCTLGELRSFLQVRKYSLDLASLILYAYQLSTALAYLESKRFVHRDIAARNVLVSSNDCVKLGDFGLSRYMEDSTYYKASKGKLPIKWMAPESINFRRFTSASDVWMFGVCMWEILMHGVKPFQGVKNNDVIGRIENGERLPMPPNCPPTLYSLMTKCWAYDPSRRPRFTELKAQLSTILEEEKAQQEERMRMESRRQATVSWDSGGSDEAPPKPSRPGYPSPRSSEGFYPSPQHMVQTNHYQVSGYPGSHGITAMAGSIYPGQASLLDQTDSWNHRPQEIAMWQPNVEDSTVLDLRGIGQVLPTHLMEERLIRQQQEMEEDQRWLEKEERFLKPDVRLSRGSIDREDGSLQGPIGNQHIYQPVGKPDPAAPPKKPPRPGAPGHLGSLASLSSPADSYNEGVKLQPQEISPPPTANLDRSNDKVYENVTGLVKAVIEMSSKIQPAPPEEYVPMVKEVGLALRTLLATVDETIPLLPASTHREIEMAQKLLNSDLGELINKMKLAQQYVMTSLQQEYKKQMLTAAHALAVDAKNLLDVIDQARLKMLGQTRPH

For `O=C1NC(=O)c2c1c1c3ccccc3[nH]c1c1[nH]c3cc(Br)ccc3c21`, the residual activity in [1] was 98%; in [2], 106%; in test [3], 101%; in test [4], 107% (inactive); in [5], 83%; in test [6], 102%. Moreover, the residual activity in test [7] was 93%; in test [8], 95%; in test [9], 83%; in test [10] it was 98%.
